HCV inhibitor = HCV inhibition; Huh7.5.1 HCVcc-Cre infection, luciferase reporter, 44 h; Potency, µM (doses to about 41.8 µM), for the others: at the highest dose activity change, negative = inhibition, hits mostly inhibitors; 340,000 tested, 3.4% active; AID 651820; active = well fitted inhibition curve with a large enough effect; inconclusive = small, poorly fitted or top-dose-only effect, or another doubt; inactive = no such curve, though single readings can be large or run the other way; also: potency is read from the fitted curve at half-maximal effect
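After 44 h co-culture of compound, cells and HCVcc-Cre (~0.5 moi), substrate is added for 15 min at room temperature and luciferase measured over 15 sec. Cells were seeded at 1,000/well and pre-cultured 4 h.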
Vaccinia mCherry = inhibitors of vaccinia virus infection (mCherry reporter signal); Vaccinia virus mCherry reporter infection, fluorescence; AID 720579; 310,000 tested, 0.63% active; Potency, µM (doses to about 36.5 µM), inactives show top-dose activity change, negative = inhibition, actives largely listed as inhibitors; calls by dose curve; tested in A549 cells; also: potency is read from the fitted curve at half-maximal effect; nearly all actives have a fitted effect of over 35% in size
FMDV antiviral = foot and mouth disease virus antiviral activity; FMDV antiviral cell-based qHTS; Potency, µM (top dose mostly 57.9 µM), for inactives: top-dose activity change, negative = inhibition, most hits filed as inhibitors; 410,000 tested, 1.2% active; calls by dose curve; tested in HEK293T cells; also: read-out not given here; potency is read from the fitted curve at half-maximal effect; nearly all actives have a fitted effect of over 45% in size
HCMV inh = inhibitors of human cytomegalovirus. HFF cells, HCMV-luciferase reporter, 72 h; stronger effect = lower value. activity change, negative = inhibition, % at 57.5 µM. 410,000 tested, 4.5% active; in the data active = activity change below about -60%; inconclusive = no clear call, values can overlap the other calls; inactive = above about -39%
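Two compound doses tested in HFFs infected with HCMV-luciferase, MOI 1 PFU/cell, 72 h at 37C. Lysate luminescence read with OneGlo; data normalized against buffer-only and 10uM Salinomycin inhibitor controls.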
VACV Venus inh = inhibitors of vaccinia virus (Venus reporter) | 330,000 tested, 0.46% active | Potency, µM (doses to about 36.5 µM), inactives show at the top dose activity change, negative = inhibition, most hits filed as inhibitors | Vaccinia virus Venus reporter expression, fluorescence; calls by dose curve; tested in A549 cells; also: potency is read from the fitted curve at half-maximal effect; nearly all actives have a fitted effect of over 30% in size
Starred values were filed as active, the others as inactive; i = inactive; ? = inconclusive; · = no result shown; [ ] = dose if it differs, or a comment. Rows were chosen to be rich in hits. Some 7.3% of all compounds tested hit in one or more screens of this group. % is scaled to controls: 0 for no effect and ±100 for the full control effect.

SMILES	HCV inhibitor	Vaccinia mCherry	FMDV antiviral	HCMV inh	VACV Venus inh
COc1ccc(CCNC(=O)c2nc(SCc3ccc(C)cc3)ncc2Cl)cc1OC	·	-18.8%	?	-37.0	-11.2%
CCCS(=O)(=O)NC(=O)C1(C)CCCN(C(=O)c2c(-c3ccccc3)noc2C)C1 (centres undefined)	·	0.0%	-6.5%	-63.0*	-4.2%
Cc1cc(C(=O)NC2CC(C)(C)Cc3c2cnn3-c2ccccc2)n(C)n1 (centres undefined)	-15.0%	i	?	-18.1	-7.3%
CCCCCCCCN1C(=O)[C@@H](CC(=O)N2CCN(C(=O)C3CC3)CC2)C[C@@]2(C(=O)OC)C1=C[C@H](C1CCCC1)O[C@@H]2C	·	·	·	67.3	·
Cc1ncsc1C(=O)N1CCCC(C(=O)c2ccc3ccccc3c2)C1 (centres undefined)	-22.0%	?	28.2µM*	-37.8	-20.4%
CN(C(=O)CSc1nc2ccc(NC(=O)c3ccccc3F)cc2s1)c1ccccc1	·	-6.5%	39.8µM*	12.8	?
COc1ccc(C[C@H]2COC(=O)[C@@H]2Cc2ccc(OC3OC(CO)C(O)C(O)C3O)c(OC)c2)cc1OC (some centres undefined)	7.08µM*	-21.0%	-0.4%	·	-15.5%
Cc1nn2c(=O)cc(COC(=O)c3cccc(NC(=O)c4cccs4)c3)nc2s1	·	i	10µM*	-11.4	-18.9%
CCCC(=O)NC(=S)Nc1cccc2c(O)cccc12	-6.8%	-19.4%	32.6%	-99.3*	-12.4%
Cc1cccc(OCCn2c(SCC(=O)O)nc3ccccc32)c1	·	-14.1%	-11.5%	-14.4	8.0%
Cc1ccc(Cn2c(N)nc3ccccc32)cc1	10µM*	-17.8%	-29.7%	?	-13.4%
CN(C)c1cc(N/N=C/c2ccc(Cl)cc2)nc(N(C)C)n1	7.08µM*	·	-13.1%	?	·
CC(=O)Nc1ccc(S(=O)(=O)N2CCN(C(=O)N3CCCCCC3)CC2)cc1	4.3%	·	-15.3%	-68.5*	1.8%
CC(C)(C)OC(=O)N1CCC(c2c(C(=O)Nc3ccc4c(c3)OCCO4)cnn2-c2ccc(F)cc2)CC1	·	-27.6%	-4.5%	-5.9	-17.7%
CCSc1nc2ccccc2n1Cc1ccccc1F	6.4%	·	-22.7%	1.8	·
C[C@@H]1COc2cc(N3CC[C@H](O)C3)ccc2S(=O)(=O)N1	·	11.1%	-5.0%	4.6	2.5%
Cc1[nH]c2ccccc2c1SCC(=O)NC1CCCCC1	?	-2.1%	14.4%	-64.3*	-9.5%
O=C(Nc1ccccc1F)c1ccc(CN2CCc3ccccc3C2)cc1	11.2µM*	·	-7.9%	?	·
C1=Cc2ccccc2/C1=C\c1cc[cH-]c1.[Fe+2].c1cc[cH-]c1	·	-12.1%	·	·	5.6%
CCOc1ccccc1NC(=O)CN1CCC(NC(=O)Nc2ccccc2)CC1	?	-7.1%	4.4%	?	-19.4%
COc1ccc(-n2nnnc2SCC(=O)NCCc2ccccc2)cc1	·	19.3%	0.3%	5.9	4.0%
COc1ccc(CCNC(=O)c2cc(C3CC3)nc3c2cnn3C(C)C)cc1	10µM*	·	-24.8%	-28.9	·
CN(CC(=O)Nc1ccc(F)cc1)C(=O)COC(=O)CCN1C(=O)C2CC=CCC2C1=O (centres undefined)	5.2%	-12.0%	-11.5%	-21.1	-4.1%
O=C(Nc1c2c(nn1-c1ccc(Cl)cc1)CS(=O)(=O)C2)c1ccccc1F	·	1.4%	0.0%	-7.7	-2.1%
Nc1nc(N)c2ncn(C3C=CC(CO)C3)c2n1 (centres undefined)	·	i	2.1%	6.7	-4.5%
SMILES	HCV inhibitor	Vaccinia mCherry	FMDV antiviral	HCMV inh	VACV Venus inh
FC(F)(F)c1cccc(Nc2nc3nonc3nc2Nc2ccc(Cl)cc2)c1	·	2µM*	?	-98.0*	1.78µM*
C(=NNc1nnn(Cc2ccccc2)n1)c1ccccc1	·	?	55.7%	30.6	-19.6%
CC(C)[C@H]1COCCS(=O)(=O)N1Cc1ccccc1-c1cccc2c1oc1ccccc12	12.6µM*	?	?	-20.8	-28.9%
Cc1nn(Cc2ccc(Cl)c(Cl)c2)c(C)c1NC(=O)c1cc(-c2ccc3c(c2)OCO3)on1	?	·	?	-72.9*	·
CCOC(=O)Cc1csc(NC(=O)COc2ccc(C)c(C)c2)n1	-16.8%	-2.0%	-12.4%	10.7	-13.4%
Cc1ccc(C(=O)NC(NC(=O)c2ccc(C)cc2)c2cccc([N+](=O)[O-])c2)cc1	-3.2%	-8.2%	3.8%	-60.2*	-4.4%
O=C(Nc1ccccc1)c1nc(S(=O)(=O)Cc2ccccc2F)ncc1Cl	·	-12.1%	·	·	-16.0%
Cc1cccc(-n2c(CNC(=O)c3cccc(F)c3)nnc2SCC(=O)Nc2ccccc2F)c1	·	-7.6%	-0.2%	-1.9	-8.0%
COc1cc2cc(CNc3ccc(C)cc3)c(=O)n(CC(=O)Nc3ccc(C(C)C)cc3)c2cc1OC	·	-21.2%	9.4%	-104.5*	-7.2%
